# Compounds with a hit are over-represented: about 20% of the library has one in this group of screens.
# Pf growth 96h: Primary qHTS for delayed death inhibitors of the malarial parasite plastid, 96 hour incubation. P. falciparum luciferase reporter growth, 96 h. Potency, µM (series often up to 28.7 µM), most hits filed as inhibitors. hit rate 6.9% among 320,000. AID 504834, 2011
#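 Readout is luminescence from an integrated firefly luciferase in P. falciparum. Red cells, 2% hematocrit and 0.05% parasitemia final, were cultured with compound through two parasite generations (96 hours) at 37 C, 5% CO2.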
# CHX counter: Cycloheximide Counterscreen for Small Molecule Inhibitors of Shiga Toxin | AID 2314, 2010 | cell reporter, cycloheximide protein synthesis inhibition counterscreen | hit rate 12% among 300,000 | max response, %; in the data active = max response mostly above about 13%, no sharp cut-off; inactive = mostly below about 14%; also: read at 38.3 µM for the half of the compounds with a filed dose
# Pf growth 48h: Primary qHTS for delayed death inhibitors of the malarial parasite plastid, 48 hour incubation; AID 504832, 2011; P. falciparum luciferase growth in erythrocytes, 48 h; hit rate 5.9% among 310,000; Potency, µM (highest dose often 28.7 µM), most hits filed as inhibitors
#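 Here the parasites carry a stable luciferase gene and grow inside erythrocytes in Albumax-based RPMI medium with compound for one erythrocytic cycle. Activity is scored as loss of luminescent signal.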
# HCMV antiviral: qHTS Assay for inhibitors of the human cytomegalovirus (HCMV) | AID 1259415, 2018 | hit rate 4.5% among 410,000 | HFF cells, HCMV-luciferase reporter, 72 h; hits give low values | activity change, negative = inhibition, % at 57.5 µM; in the data active = activity change below about -60%; inconclusive = no clear call, values can overlap the other calls; inactive = above about -39%
#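 HFF cells seeded 16 h at 37C, treated with compounds, infected with luciferase-reporter HCMV at MOI 1 PFU/cell; luciferase read at 72 h post infection, normalized to buffer-only and Salinomycin controls.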
# Shiga toxin inh: A qHTS for Small Molecule Inhibitors of Shiga Toxin; Vero cells, Shiga toxin protein synthesis inhibition reporter; inhibition, % at 38.7 µM; hit rate 9.2% among 290,000; AID 2315, 2010; in the data active = inhibition mostly above about 28%, no sharp cut-off; inactive = mostly below about 43%
# Numbers stand for hits; – = inactive; ? = inconclusive; · = no result shown. Unless noted, calls follow the shape of the dose curve; as a rule, active = well fitted inhibition curve with a large enough effect; inconclusive = small, poorly fitted or top-dose-only effect, or another doubt; inactive = no such curve, though single readings can be large or run the other way.
SMILES,Pf growth 96h,CHX counter,Pf growth 48h,HCMV antiviral,Shiga toxin inh
CN1OC[C@@H]2CN3C(=O)N(c4cccc5ccccc45)c4ccccc4[C@@H]3C[C@@H]21,·,·,·,-102,·
COc1ccc(CNCc2ccc3c(c2)OCO3)cc1Br,–,–,·,–,–
COc1ccc2c(CN3CCCCCCC3)cc(=O)oc2c1,·,·,·,–,·
C=CCNc1nc(Nc2cc(Cl)ccc2OC)nc(OC)n1,–,–,–,–,–
Cc1noc(C)c1C(=O)OC(C)C(=O)c1c[nH]c2ccccc12 (centres undefined),·,·,·,–,·
COc1ccc2oc(=O)c(-c3nc4ccccc4o3)cc2c1,–,25,–,–,66
Cc1ccccc1C(=O)NC(=S)N(C)C1CCCCC1,?,26,15µM,–,31
Cc1ccc(NC(=O)CSc2cn(CC(=O)N3CCCC3)c3ccccc23)cc1Cl,·,·,·,–,·
COC(=O)[C@]1(C#N)CC(=O)N([C@H](C)[C@@H](O)c2ccccc2)[C@@H]1c1ccccc1,·,·,·,–,·
CCc1ccccc1NC(=O)c1nnn(CC(=O)Nc2c(C)cc(C)cc2C)c1N,·,·,·,–,·
O=C(Nc1ccc(C(=O)N2CCN(c3ccccc3F)CC2)cc1)c1nsc2ccccc12,·,·,·,–,·
Nn1c(COc2ccccc2F)nnc1SCC(=O)NC1CC1,–,·,–,–,·
Cc1nn(Cc2c(Cl)cccc2Cl)c(C)c1NC(=O)c1cc(C(C)C)on1,9.3µM,–,·,-98,–
CC(=O)c1ccc(NC(=O)CCc2c(C)nn(-c3ccc(N4CCCCC4)nn3)c2C)cc1,·,·,·,–,·
O=C1c2ccccc2C(Nc2ccc3c(c2)OCCO3)N1Cc1ccc2c(c1)OCO2 (centres undefined),–,31,?,–,62
COC(=O)CC1(C(=O)OC)Oc2ccc(Br)cc2C(=O)N1c1cccc(Cl)c1Cl (centres undefined),13.1µM,–,?,–,–
Cc1ccc(C)c(C(=O)CSc2nnnn2C(C)C)c1,?,62,–,–,54
CCc1ccc(C(O)c2ncc(-c3ccccc3OC)[nH]2)cc1 (centres undefined),·,·,·,–,·
Cc1ccc(C)c(Cn2c3ccccc3c3cnn(CC(=O)NCCCc4ccccc4)c(=O)c32)c1,·,·,·,–,·
CC1(C(=O)NCCc2ccccc2)Cc2c(-c3ccccc3)ccnc2O1 (centres undefined),·,·,·,–,·
Cn1c(SCC(=O)O)nnc1-c1ccc2ncccc2c1,–,–,–,–,–
CC(=O)Nc1cccc(-c2ccnc3c2CC(C)(C(=O)NCCN(C)C)O3)c1 (centres undefined),·,·,·,–,·
COc1ccccc1CNC(=O)C1CCN(S(=O)(=O)c2cn(C)cn2)CC1,·,·,·,–,·
C/C(CC(=O)Nc1ccc(N(C)C)cc1)=N\NC(=O)c1ccc(F)cc1,–,31,–,–,36
CCN(CC1CCCO1)C(=O)c1cc(COc2ccccc2SC)on1 (centres undefined),–,55,?,–,82
SMILES,Pf growth 96h,CHX counter,Pf growth 48h,HCMV antiviral,Shiga toxin inh
CCC(=O)Nc1cccc(NC(=S)NC(=O)c2cccs2)c1,–,40,–,–,110
Cc1ccccc1OCC(=O)OCC(=O)c1ccc[nH]1,–,·,–,–,·
CN(C)CCN(C(=O)c1ccc(S(=O)(=O)N(C)c2ccccc2)cc1)c1nc2cc3c(cc2s1)OCCO3,–,22,–,–,61
CCN1/C(=C2\C(=O)N(C)C(=S)N2C)C=Cc2cc(OC)ccc21,–,–,15µM,–,–
Cc1cc(C=C2C(=O)NC(=S)NC2=O)c(C)n1-c1ccc2c(c1)OCO2,?,38.6,–,–,23.6
CCn1cc(C(=O)NC2CCCc3c2cnn3-c2cccc(C)c2C)cn1 (centres undefined),?,–,–,-99,–
COc1cc(NC(=O)Cn2ccn(Cc3ccccc3OC)c(=O)c2=O)cc(OC)c1,·,·,·,–,·
Cc1ccc(NC(=O)CSc2ccc(-c3ccc(-n4cccn4)cc3)nn2)c(C)c1,–,·,–,–,·
O=C(CSc1nnc(CNC(=O)c2c(F)cccc2F)o1)NCc1ccccc1Cl,–,–,–,–,–
O=C(NCCc1ccccc1)c1ccc2c(c1)OCCCO2,–,–,–,-92.8,–
Cc1cc(C)c(NC(=O)c2cc(C(=O)O)ccc2C(=O)O)c([N+](=O)[O-])c1,2.3µM,–,–,–,–

# Source: PubChem
